Screen size: about 5,500 compounds; about 2,000 (36%) were called active. Not shown: some 18% with an inconclusive outcome. Rule as the data show it: active = normalized growth mostly below about 0.91 (no sharp cut-off); inconclusive = no clear call, values can overlap the other calls; inactive = mostly above about 0.92. Some of the results follow.
Assay: chemical genetic growth profiling, strain panel (AID 1159580);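 also: tested at 20 µM; growth read once vehicle control cultures reached saturation at 30 °C; 1 = growth at the plate median or of vehicle wells; lower values mean less growth of the strain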
Conditions: S. cerevisiae deletion strains, growth OD

Measured: normalized growth

CC1(C)CCC(C(C)(C)O)CC1
active: locus YJL187C, strain SWE1, active compounds read low 0.838
inactive: locus YAL013W, strain DEP1, active compounds read low 0.988 | locus YBR229C, strain ROT2, active compounds read low 1.01 | locus YCL061C, strain MRC1, active compounds read low 0.999 | locus YDL101C, strain DUN1, active compounds read low 1 | locus YDR150W, strain NUM1, active compounds read low 0.985 | locus YEL061C, strain CIN8, active compounds read low 1.03 | locus YGR078C, strain PAC10, active compounds read low 1.02 | locus YGR229C, strain SMI1, active compounds read low 0.991 | locus YHR030C, strain SLT2, active compounds read low 1.02 | locus YHR087W, strain rtc3, active compounds read low 1.02 | locus YJR043C, strain POL32, active compounds read low 0.988 | locus YJR075W, strain HOC1, active compounds read low 1 | locus YKL190W, strain CNB1, active compounds read low 0.992 | locus YLR039C, strain RIC1, active compounds read low 0.978 | locus YLR058C, strain SHM2 (second series), active compounds read low 0.995 | locus YLR085C, strain ARP6, active compounds read low 1.04 | locus YLR262C, strain YPT6, active compounds read low 0.939 | locus YML094W, strain GIM5, active compounds read low 1.04 | locus YMR219W, strain ESC1, active compounds read low 0.998 | locus YMR263W, strain SAP30, active compounds read low 1.01 | locus YNL128W, strain TEP1, active compounds read low 0.99 | locus YNL153C, strain GIM3, active compounds read low 1.01 | locus YNL298W, strain CLA4 (second series), active compounds read low 0.994 | locus YNL322C, strain KRE1, active compounds read low 0.994 | locus YNR030W, strain Alg12, active compounds read low 1.01 | locus YOL006C, strain TOP1, active compounds read low 0.984 | locus YPL055C, strain LGE1, active compounds read low 1.01 | locus YPL241C, strain CIN2, active compounds read low 1.04 | locus YPR135W, strain CTF4, active compounds read low 0.989
